{"source": "PubChem BioAssay AID463173", "about": "(ICCB-Longwood Screening Facility, Harvard Medical School, 2010)", "note": "Screen size: about 52,000 compounds; about 4,300 (8.3%) were called active. The sample holds actives, similar compounds and a random draw of the others, so the mix is not that of the screen. Unmarked numbers belong to inactive results. Cut-off read from the data, not from the text of the source: active = survival mostly below about 52% (no sharp cut-off); inactive = mostly above about 56%.", "data": [{"tested_on": "DeltatarO mutant", "experiment": "growth inhibition of S. aureus wild type versus tarO mutant, primary screen, teichoic acid synthesis inhibitors, RN4220, OD600 (AID 463173)", "details": "OD600, 18 h, stronger effect = lower value, screened at 18.75 µg/mL (by protocol)", "values": [{"smiles": "CCOc1nc(-c2ccc(C)cc2)ccc1-c1noc(-c2ccccc2F)n1", "survival": "54%"}, {"smiles": "CCc1ccc(NC(=O)c2ccc3c(c2)nnn3CC)cc1", "survival": "-4% (active)"}, {"smiles": "O=[N+]([O-])c1ccc(S(=O)(=O)N2CCn3cccc3C2c2ccc(Br)cc2)cc1", "note": "(centres undefined)", "survival": "75%"}, {"smiles": "Cc1ccc(CCNC(=O)C(C)n2nc(C)c3c(C)n(-c4ccc(C)cc4)nc3c2=O)cc1", "note": "(centres undefined)", "survival": "86%"}, {"smiles": "CN(Cc1ccccc1)c1ccc(-c2nc(-c3ccccn3)no2)cc1[N+](=O)[O-]", "survival": "34% (active)"}, {"smiles": "O=C(Nc1ccc(Cl)c(-c2nc3ccccc3o2)c1)c1ccc(-c2cccc([N+](=O)[O-])c2)o1", "survival": "37% (active)"}, {"smiles": "COc1ccc(CCNC(=O)CCS(=O)(=O)c2cc3c(cc2Cl)NC(=O)CO3)cc1OC", "survival": "90%"}, {"smiles": "COc1ccccc1CNC(=O)C(=O)NCC(c1cccs1)S(=O)(=O)c1ccc(F)cc1", "note": "(centres undefined)", "survival": "80%"}, {"smiles": "CCN(c1ccccc1)S(=O)(=O)c1ccc2[nH]cc(C(=O)NC3CCCCC3)c(=O)c2c1", "survival": "82%"}, {"smiles": "Cn1nnnc1SCCCNCc1cc(Cl)ccc1OCc1ccccc1", "survival": "72%"}, {"smiles": "CC(=O)CSc1nnc2cc(C)c3cc(C)cc(C)c3n12", "survival": "106%"}, {"smiles": "CCOC(=O)c1c(S(=O)(=O)NCC(=O)NCc2ccccc2Cl)c(C)n(C)c1C", "survival": "97%"}, {"smiles": "CC(C)(C)OC(=O)N1CCC(c2nnc(SCc3ccccc3Cl)o2)CC1", "survival": "-1% (active)"}, {"smiles": "C=CCNc1nc(Cl)nc(Cl)n1", "survival": "99%"}, {"smiles": "N/N=C1\\C(=N/O)CCc2nonc21", "survival": "95%"}, {"smiles": "N=C(N=Nc1c(O)n(Cc2ccccc2)c2ccccc12)SCC(=O)Nc1ccccc1", "survival": "23% (active)"}, {"smiles": "COc1ccc(CCNC(=O)c2ccc3c(c2)N(Cc2ccc(F)cc2)C(=O)c2ccccc2S3(=O)=O)cc1OC", "survival": "104%"}, {"smiles": "CCOc1nc(NC(=O)NS(=O)(=O)Oc2ccccc2)nc(-c2ccccc2)n1", "survival": "70%"}, {"smiles": "Cc1cc(C)cc(NS(=O)(=O)c2ccc3[nH]cc(C(=O)N4CCCCCC4)c(=O)c3c2)c1", "survival": "85%"}, {"smiles": "CCN(CC)C(=O)Cn1cc(C(=O)C(C)C)c2ccccc21", "survival": "87%"}, {"smiles": "Cc1cc(Nc2ccccc2C)c2cccc(C)c2n1", "survival": "62%"}, {"smiles": "CC1CCC(NC(=O)CN2CCC(n3nnc4ccccc43)CC2)CC1", "note": "(centres undefined)", "survival": "76%"}, {"smiles": "CCOC(=O)c1ccccc1NC(=O)N1CC(C)Oc2ccc(C)cc21", "note": "(centres undefined)", "survival": "50%"}, {"smiles": "Cc1ccc(CNC(=O)COCc2cc(-c3ccc4c(c3)OCO4)on2)cc1", "survival": "75%"}, {"smiles": "Cc1nnc(SCC(=O)Nc2ccc(N(C)C)cc2)[nH]c1=O", "survival": "77%"}, {"smiles": "CC(C)c1ccc(C2=CC(c3cccc(Cl)c3)n3ncnc3N2)cc1", "note": "(centres undefined)", "survival": "-1% (active)"}, {"smiles": "COc1ccc2c(CNCCc3cccs3)c(C(=O)O)n(Cc3ccccc3C)c2c1", "survival": "94%"}, {"smiles": "Cn1c(=O)n(Cc2ccccc2Cl)c(=O)c2c1nc1n2CCN1c1ccccc1", "survival": "73%"}, {"smiles": "O=C(CSc1nc2ncccc2o1)Nc1cccc(C(F)(F)F)c1", "survival": "-1% (active)"}, {"smiles": "Cc1ccc(-c2nnc(Nc3ccc(Cl)c(Cl)c3)c3ccccc23)cc1S(=O)(=O)NCCO", "survival": "79%"}, {"smiles": "Cc1cccc(OC(=O)c2cc(-c3ccc4c(c3)OCCO4)on2)c1C", "survival": "-1% (active)"}, {"smiles": "COc1ccccc1NC(=O)c1ccc2[nH]c(C)cc(=O)c2c1", "survival": "77%"}, {"smiles": "COc1cc2[nH]c(=O)n(CCCCCC(=O)N3CCN(c4ccc(Cl)cc4)CC3)c(=O)c2cc1OC", "survival": "67%"}, {"smiles": "COc1ccc(-c2[nH]c(-c3ccc(F)cc3)nc2SCC(=O)Nc2ccc(OC)c(OC)c2)cc1", "survival": "53%"}, {"smiles": "Cc1ccc(CNC(=O)c2ccc(-c3nc(CS(=O)c4ccccc4)c(C)o3)cc2)cc1", "note": "(centres undefined)", "survival": "88%"}, {"smiles": "COc1ccccc1NC(=O)CN1C(=O)C(C)(C)c2ccccc21", "survival": "85%"}, {"smiles": "Cc1ccc(-c2noc(CNC(C)C)n2)cc1", "survival": "77%"}, {"smiles": "Cc1ccc(-c2onc(C)c2C)cc1S(=O)(=O)NCc1ccco1", "survival": "87%"}, {"smiles": "CCOC(=O)Cn1c2[n+](c3ccccc31)CC(O)CS2", "note": "(centres undefined)", "survival": "72%"}, {"smiles": "COc1ccc(NC(=O)NCC2CCN(Cc3ccccc3F)CC2)c(OC)c1", "survival": "96%"}, {"smiles": "CCOc1ccc(/C=C/C(=O)NCc2ccco2)cc1OC", "survival": "83%"}, {"smiles": "Cc1ccccc1N1CCN(S(=O)(=O)c2nnc(NC(=O)c3ccc(Cl)cc3)s2)CC1", "survival": "43% (active)"}, {"smiles": "CC(C)COC(=O)/C(C#N)=C\\c1ccc(-c2ccccc2Cl)o1", "survival": "67%"}, {"smiles": "COC(=O)c1cc(NC(=O)Cn2ncc3c([nH]c4ccccc43)c2=O)cc(C(=O)OC)c1", "survival": "66%"}, {"smiles": "COc1cc(C2C(C#N)=C(N)Oc3n[nH]c(C(F)(F)F)c32)ccc1OCC(N)=O", "note": "(centres undefined)", "survival": "72%"}, {"smiles": "Cc1ccccc1Cn1c(=O)n(-c2ccc(Cl)cc2)c(=O)c2c3c(sc21)CCCC3", "survival": "114%"}, {"smiles": "Cc1ccc(-c2cc(C(=O)NCc3cnn(C)c3)c3cc(Br)ccc3n2)cc1", "survival": "51%"}, {"smiles": "COc1ccccc1NC(=O)C1=C(C)Nc2c(C(=O)Nc3cccc(C)c3)cnn2C1c1ccccc1C", "note": "(centres undefined)", "survival": "89%"}, {"smiles": "CCOc1ccc(/C=C/c2nc(C#N)c(N3CCN(CC)CC3)o2)cc1", "survival": "70%"}, {"smiles": "O=C(Nc1ccc(Cl)cc1)C1CCN(c2nc3ccccc3nc2C(F)(F)F)CC1", "survival": "25% (active)"}, {"smiles": "CCOC(=O)c1cccc(NC(=O)Cn2c(=O)c3cccn3c3ccccc32)c1", "survival": "100%"}, {"smiles": "CCOc1cc(-c2ccc(OC(=O)c3ccccc3)c(OC)c2)cc(=O)c2c(C)oc(C)c12", "survival": "89%"}, {"smiles": "COc1cccc(CNC(=O)CSc2nc3ccccc3nc2Cc2ccc(C)cc2)c1OC", "survival": "74%"}, {"smiles": "COc1ccc(C)cc1NC(=O)NCc1ccc2c(c1)CCN2C(=O)c1ccccc1", "survival": "105%"}, {"smiles": "COc1ccccc1C1C=C(c2ccc(Cl)cc2)Nc2nc(-c3ccc(Cl)cc3)nn21", "note": "(centres undefined)", "survival": "59%"}, {"smiles": "CCNC(=S)N1CCC(C(=O)c2ccc(Cl)cc2)CC1", "survival": "84%"}, {"smiles": "CCOC(=O)c1ccc(N2CCN(c3cccc(OC)c3)CC2)c(NC(=O)Nc2ccc(OCC)cc2)c1", "survival": "-5% (active)"}, {"smiles": "COc1ccccc1CNS(=O)(=O)c1ccc2c(c1)NC(=O)CC(=O)N2", "survival": "89%"}, {"smiles": "CC(C)NC(=O)CSc1nc2ccccc2[nH]1", "survival": "60%"}]}]}
